Assay results reported in the supplement of paper PMC3545927.
This is one part of the list. No count for the full screen is at hand.

Target: furin, P09958
Experiment: furin cleavage Z-score vs untreated control; higher = more cleavage, active = 3.5 or more, inactive = 1 or less, 8 variable residues between constant flanks
Outline: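 Abundance of DNA freed from bead-bound 8-mer peptide–cDNA fusions by purified furin was measured as sequencing read counts after PCR adapter tagging. Cutting ran 7.5, 15 or 30 min in 0.01 ml of 50 mM HEPES pH 7.5 with CaCl2 and NaCl at 1:10 enzyme:substrate. The cleavage Z-score expresses these log counts against furin-free reactions after lowess adjustment and median absolute deviation scaling.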

furin, P09958, sequence (P09958 whole entry): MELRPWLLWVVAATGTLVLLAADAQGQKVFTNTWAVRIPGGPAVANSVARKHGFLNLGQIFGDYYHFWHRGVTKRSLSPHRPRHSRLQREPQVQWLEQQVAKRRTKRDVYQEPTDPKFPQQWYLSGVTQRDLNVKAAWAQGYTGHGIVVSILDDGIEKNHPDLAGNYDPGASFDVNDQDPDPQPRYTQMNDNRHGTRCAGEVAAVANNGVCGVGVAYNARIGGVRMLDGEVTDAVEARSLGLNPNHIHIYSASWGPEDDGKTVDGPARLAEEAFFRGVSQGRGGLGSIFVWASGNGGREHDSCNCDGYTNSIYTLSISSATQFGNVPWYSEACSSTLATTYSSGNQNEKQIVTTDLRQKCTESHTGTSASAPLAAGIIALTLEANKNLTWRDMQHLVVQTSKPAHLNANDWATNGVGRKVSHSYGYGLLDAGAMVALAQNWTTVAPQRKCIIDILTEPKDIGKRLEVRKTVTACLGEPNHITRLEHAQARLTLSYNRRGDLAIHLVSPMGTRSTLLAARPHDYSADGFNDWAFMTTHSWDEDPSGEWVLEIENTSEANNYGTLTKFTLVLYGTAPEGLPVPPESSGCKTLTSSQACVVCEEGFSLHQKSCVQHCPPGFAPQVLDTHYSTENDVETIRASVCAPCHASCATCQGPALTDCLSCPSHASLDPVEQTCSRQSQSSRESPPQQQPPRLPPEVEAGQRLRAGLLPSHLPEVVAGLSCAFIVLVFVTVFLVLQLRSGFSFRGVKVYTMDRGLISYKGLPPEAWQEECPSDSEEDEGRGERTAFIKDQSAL

Sequence	furin cleavage Z-score (7.5 min)	furin cleavage Z-score (15 min)	furin cleavage Z-score (30 min)
CAAGVGIYLLAGNASASA [HC1661]	-0.0484 (inactive)	-0.628 (inactive)	0.389 (inactive)
CARLHGLSAFAGNASASA [HC1603]	-0.521 (inactive)	-1.08 (inactive)	0.0737 (inactive)
CAFTPCSGSWAGNASASA [HC1827]	-0.899 (inactive)	-0.656 (inactive)	-0.511 (inactive)
CACEMEECSQAGNASASA [HC1800]	-0.225 (inactive)	0.44 (inactive)	-0.298 (inactive)
CARLRKGCGAAGNASASA [FS-2157]	-0.162 (inactive)	0.798 (inactive)	-0.0332 (inactive)
CAGKVLIDILAGNASASA [HC1083]	-0.625 (inactive)	-0.337 (inactive)	-0.826 (inactive)
CALEGRRKRAAGNASASA [FS-938]	9.45 (active)	10.2 (active)	8.2 (active)
CAAPRRLRRAAGNASASA [FS-7]	6.44 (active)	6.75 (active)	5.94 (active)
CAQKGRVRRAAGNASASA [FS-78]	11.9 (active)	10.5 (active)	7.65 (active)
CAGKVRLRRAAGNASASA [FS-655]	8.27 (active)	7.38 (active)	7.81 (active)
CARGVAKAVDAGNASASA [HC754]	-0.917 (inactive)	0.591 (inactive)	0.29 (inactive)
CALWILQASLAGNASASA [HC610]	-0.000456 (inactive)	2.88	1.52
CADCNTCVTQAGNASASA [HC887]	0.505 (inactive)	-0.795 (inactive)	-0.033 (inactive)
CAEVPCHCPSAGNASASA [HC2380]	-0.21 (inactive)	0.0658 (inactive)	-0.42 (inactive)
CASTPCSAHRAGNASASA [HC2573]	0.385 (inactive)	0.166 (inactive)	1.63
CAYLNRYKRAAGNASASA [FS-635]	8.98 (active)	9.12 (active)	5.24 (active)
CALEGRVRRAAGNASASA [FS-268]	10.4 (active)	10.8 (active)	9.36 (active)
CAVLKEVKAAAGNASASA [HC1404]	-0.975 (inactive)	0.455 (inactive)	-0.678 (inactive)
CAGMGRVRRAAGNASASA [FS-27]	11.2 (active)	10.9 (active)	10 (active)
CAWLKRRKRAAGNASASA [FS-1181]	11.7 (active)	10.8 (active)	7.39 (active)
CATIASPKGPAGNASASA [HC705]	-0.242 (inactive)	-0.653 (inactive)	-1.2 (inactive)
CACGKYLFNWAGNASASA [HC1631]	-0.792 (inactive)	-0.758 (inactive)	-0.511 (inactive)
CAPVENLETTAGNASASA [HC759]	0.416 (inactive)	0.844 (inactive)	0.545 (inactive)

Sequence	furin cleavage Z-score (7.5 min)	furin cleavage Z-score (15 min)	furin cleavage Z-score (30 min)
CAYDVVCCSMAGNASASA [HC2109]	0.403 (inactive)	-1.03 (inactive)	-0.733 (inactive)
CAPEGRRKRTAGNASASA [FS-1042]	7.2 (active)	9.98 (active)	7.54 (active)
CAPEGRTWAQAGNASASA [HC196]	0.395 (inactive)	-0.56 (inactive)	-1.92 (inactive)
CAVDAETHVTAGNASASA [HC351]	-2.06 (inactive)	-2.12 (inactive)	-1.23 (inactive)
CARRKRLPEMAGNASASA [FS-1778]	0.399 (inactive)	0.463 (inactive)	-1.64 (inactive)
CARRVRSYGQAGNASASA [FS-2084]	2.55	4.27 (active)	5.55 (active)
CARRKREKTQAGNASASA [FS-3165]	5.81 (active)	8.48 (active)	5.8 (active)
CALSKRSLRDAGNASASA [FS-1373]	4 (active)	8.19 (active)	6.86 (active)
CARRKREVQMAGNASASA [FS-2779]	6.69 (active)	7.05 (active)	7 (active)
CAVSKGWRLLAGNASASA [HC670]	0.0516 (inactive)	-0.975 (inactive)	-0.799 (inactive)
CAWGENDTDVAGNASASA [HC425]	-1.56 (inactive)	-0.446 (inactive)	-2.12 (inactive)
CALDGVRLHRAGNASASA [HC1223]	-1.06 (inactive)	0.461 (inactive)	-0.00108 (inactive)
CALVVTSTWVAGNASASA [HC2145]	-0.711 (inactive)	-0.969 (inactive)	-0.561 (inactive)
CAEVWTSTWVAGNASASA [HC2188]	0.933 (inactive)	0.313 (inactive)	0.822 (inactive)
CATEPCSGSWAGNASASA [HC1852]	-0.934 (inactive)	-0.739 (inactive)	-1.88 (inactive)
CARRKRSPTQAGNASASA [FS-2069]	11.3 (active)	13.3 (active)	8.55 (active)
CALSKRLGRSAGNASASA [FS-1644]	9.63 (active)	10.3 (active)	7.46 (active)
CALKKRIKSVAGNASASA [FS-2123]	-0.488 (inactive)	-0.595 (inactive)	0.647 (inactive)
CALRKRDVSVAGNASASA [FS-1676]	4.02 (active)	6.7 (active)	7 (active)
CARRKRSIEEAGNASASA [FS-2230]	9.81 (active)	9.11 (active)	9.55 (active)
CARPVRDDSVAGNASASA [FS-3029]	0.58 (inactive)	-0.207 (inactive)	-0.229 (inactive)
CAEVPCHRLSAGNASASA [HC2385]	0.65 (inactive)	0.937 (inactive)	2.67
